Compounds with a hit are over-represented: about 3% of the library has one in this group of screens.
TRPM1 prom inh = reduces MITF-dependent TRPM1 promoter luciferase signal. SK-MEL-5 TRPM1 promoter luciferase, 24 h. inhibition, % at 12.5 µM. 330,000 compounds, 0.83% hits. AID 488899;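 active = mean inhibition across replicates of 60% or more, whatever share of single replicates reaches that level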
CF NFkB block = blocks PAF-induced NF-kB reporter in cystic fibrosis cells | 360,000 compounds, 0.86% hits | KKLEB NF-kB-GFP reporter, GFP fluorescence overnight | inhibition, % at 5 µM | AID 588850;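 active = at least 50% inhibition at 5 µM, scaled per plate between neutral and stimulator controls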;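 also: PAF is a Pseudomonas aeruginosa culture filtrate used as stimulus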
KKLEB cytotox = CF airway cell cytotoxicity counter-screen; KKLEB CF airway cells viability, ATPlite luminescence, overnight; hits give low values; cells stimulated with P. aeruginosa culture filtrate; activity change (cytotoxicity), % at 5 µM; 360,000 compounds, 0.36% hits;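 active = corrected activity change at or below -50% at 5 µM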
HIF-2a inh = HIF-2a inhibition; 786-0 RCC cells HIF-2a reporter, luciferase luminescence, overnight; inhibition, % at 18.8 µM; 360,000 compounds, 0.72% hits; AID 624352;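 active = inhibition of the luminescence signal of 40% or more relative to plate controls, in a single-dose primary screen at 18.75 µM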
Peg3 promoter = Peg3 promoter activity inhibition; HeLa PEG-Prom luciferase reporter, luminescence, overnight; inhibition, % at 20 µM; 360,000 compounds, 1.7% hits; AID 588405;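 active = inhibition of at least 50% at 20 µM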
ABHD5 PLIN5 PPI = blocks binding of human ABHD5 to perilipin-5 | Q00G26+Q8WTS1 | Split G. princeps luciferase complementation, luminescence, 4 h | inhibition, % at 4 µM | 360,000 compounds, 0.78% hits;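 active = inhibition above the mean inhibition across every tested compound plus 3 SD, cut at about 22% in these data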
Each line names hits and unclear results; the compound was inactive in the other large screens.

CCOC(=O)N1C(=O)NC(=O)C1c1ccc(Cl)cc1 (stereo unspecified)	none
COc1cc(CNC(=O)Nc2nc(C(N)Cc3ccc(Cl)cc3)cs2)cc(OC)c1OC (stereo unspecified)	Peg3 promoter 86.3 (no result: TRPM1 prom inh)
COC(=O)c1cc(=O)n(Cc2ccc3c(c2)OCO3)c(=Nc2ccc(F)cc2)s1	Peg3 promoter 51.5
CCN(c1ccccc1)S(=O)(=O)c1ccc(C(=O)N2CCN(c3ccccc3)CC2)cc1	none
CC(=O)N1CCN(S(=O)(=O)c2c(C)n(C)c(=O)n(C)c2=O)CC1	none
NS(=O)(=O)c1ccc(NC(=O)COC(=O)c2ccc(S(=O)(=O)N3CCOCC3)cc2)cc1	none
CCCCCCOC(=O)c1ccc(N)cc1	none
OC(CNCc1ccco1)Cn1c2ccc(Br)cc2c2cc(Br)ccc21 (stereo unspecified)	Peg3 promoter 98
COc1ccc(/C=N\NC(=O)c2cc(O)c(O)c(O)c2)cc1CN1CCN(c2ccc(F)cc2)CC1	ABHD5 PLIN5 PPI 22
Cc1ccc2nc3n(c(=O)c2c1)-c1cc2ccccc2cc1C(=O)NC3Cc1ccc(O)cc1 (stereo unspecified)	Peg3 promoter 69 (no result: TRPM1 prom inh)
Cc1ccc(-c2nc(CSCC(=O)N3CCN(c4ccccn4)CC3)c(C)o2)cc1	none (no result: TRPM1 prom inh)
CC(C)C[C@H]1CN([C@@H](Cc2ccc(O)cc2)CN2CCC[C@@H]2CN2C(=S)NC[C@@H]2Cc2ccccc2)C(=S)N1CCc1ccccc1	none (no result: TRPM1 prom inh)
N#C/C(=N/Nc1ccc(OC(F)(F)F)cc1)C(N)=S	CF NFkB block 64
OC(c1ccccc1)(c1ccccc1)C1CCN(CCCOc2cccc(OC(F)(F)F)c2)CC1	none (no result: TRPM1 prom inh, CF NFkB block, KKLEB cytotox, Peg3 promoter)
COc1ccccc1/C=C1\SC(=S)N(CCC(=O)NNC(=O)c2ccccc2O)C1=O	none
Cc1noc(C)c1NC(=O)N(C)C[C@H]1OCc2cn(nn2)CCCC(=O)N([C@@H](C)CO)C[C@@H]1C	none (no result: TRPM1 prom inh)
CC(C)N=c1cc2n(-c3ccc(Cl)cc3)c3ccccc3nc-2cc1Nc1ccc(Cl)cc1	TRPM1 prom inh 74, CF NFkB block 92, Peg3 promoter 101
COc1ccc(-c2csc(NC(=O)c3c(OC)cccc3OC)n2)cc1	none
CC(C)(C)C(=O)Cn1ncc(N2CCCC2)c(Br)c1=O	none
Cc1ccc(CS/C(Nc2ccccc2C)=C(\C#N)C(=O)NCc2ccco2)c(C)c1	Peg3 promoter 50.9
CC(C)(C)OC(=O)NCCCCCc1cn(CC(=O)NCCCCCCCCCCC(=O)N2CCN(C(=O)OC(C)(C)C)CC2)nn1	none
CCOC(=O)c1ccccc1NC(=O)COc1ccccc1	Peg3 promoter 68.3
Cc1ccc(C(=O)N2CC(=O)Nc3ccc(F)cc3C2c2ccccc2)cc1 (stereo unspecified)	none
COC(=O)c1c[nH]c2c1-c1cc(C(=O)OCc3ccccc3)n(S(=O)(=O)c3ccc(C)cc3)c1C(=O)C2=O	TRPM1 prom inh 112, CF NFkB block 86, Peg3 promoter 82
COc1ccc(-c2noc(CCC(=O)Nc3cccnc3)n2)cc1	none
Nc1c(C(=O)Nc2ccccc2)sc2nc3c(c(-c4ccco4)c12)CCC3	none
COc1ccc2cc3cc(C(=O)Nc4ccccc4N4CCN(C)CC4)oc3nc2c1	TRPM1 prom inh 66, HIF-2a inh 55, Peg3 promoter 115
CC1CCN(Cc2c(C(=O)N/N=C/c3ccc(C(C)C)cc3)nnn2-c2nonc2N)CC1	Peg3 promoter 65
COC(=O)c1ccccc1NC(=O)CSCC(=O)Nc1ccccc1	KKLEB cytotox -69.2
COc1cccc2oc3ccc(C#CC4(N)CCCCC4)cc3c(=O)c12	Peg3 promoter 60.2
CC1=NN(C(=S)Nc2ccccc2)C(C)(C)C1	none
OCCN1CCN(c2ncnc3c2c(-c2ccccc2)cn3-c2ccc(F)cc2)CC1	none
O=C(CSc1nc(C2CC2)nc2ccccc12)Nc1ccccc1	none
CC1(C)Oc2ccc3ccc(=O)oc3c2C[C@H]1O[C@@H]1O[C@H](CO)[C@@H](O)[C@H](O)[C@H]1O	none
O=C(NCc1cccc(Cl)c1)N1CCN(S(=O)(=O)c2ccccc2F)CC1	none
CCOc1ccc(/C=C2\SC(=S)N(CCCC(=O)NCCCN3CCOCC3)C2=O)cc1	HIF-2a inh 70.8, Peg3 promoter 68.2
Cc1cc(N2CCN(C)CC2)nc2ccc(NC(=S)NCCN3CCc4ccccc4C3)cc12	TRPM1 prom inh 78, Peg3 promoter 61
Cc1ccc(C2C(/C=C3/SC(=S)NC3=O)=C(c3cccs3)Oc3ccccc32)cc1 (stereo unspecified)	CF NFkB block 63.5
CN(C)C(=O)c1ccc(SC(=S)NCc2ccccc2)cc1	Peg3 promoter 85.3 (no result: TRPM1 prom inh)
Cc1ccc(Cl)cc1-c1cc(C(=O)NCc2ccc(C(F)(F)F)cc2)[nH]n1	none (no result: TRPM1 prom inh)
CCOc1cccc(=O)c2c(C)n(Cc3ccccc3)c(C)c12	none
Cc1ccc(OCC(=O)OCC(=O)NC2CC2)cc1C	none
O=[N+]([O-])c1ccc(O)c(Nc2ncnc3ccc(Br)cc23)c1	CF NFkB block 57.7
c1ccc2c(c1)C1=NCCN1c1ccccc1-2	Peg3 promoter 104.3 (no result: TRPM1 prom inh)
CNc1cncc(-c2cc(OC)c(OC)c(OC)c2)n1	none (no result: TRPM1 prom inh)
COCCNC(=O)C1(C)CCN(C(=O)c2sccc2C)C1 (stereo unspecified)	none (no result: TRPM1 prom inh)
Cc1nc(Nc2nc(CSc3nc4ccccc4[nH]3)cc(=O)[nH]2)nc2ccccc12	Peg3 promoter 102
Cc1cc(=O)oc2cc(O)cc(O)c12	none
CCN(CC)CCNC(=O)c1cc(-c2ccc(Br)s2)nc2ccccc12	Peg3 promoter 101.3
CCOC(=O)N1CCN(C(=O)c2cc(-c3ccc(OCC)cc3)nc3ccccc23)CC1	KKLEB cytotox -75
O=C(NC(=Nc1nc2ccccc2o1)NC(=O)c1ccccc1)c1ccccc1	none
CN(C)CCCn1c2c3ccccc3ccc2c2oc(=O)c3ccccc3c21	TRPM1 prom inh 80, Peg3 promoter 97
COCCN1Cc2cccc(C(=O)Nc3ccc(-c4nc5ccccc5[nH]4)cc3)c2C1=O	none
Cc1ccc(C(CCN(Cc2ccccc2)C(=O)c2ccco2)c2ccco2)cc1 (stereo unspecified)	ABHD5 PLIN5 PPI 28.9

Source: PubChem (several laboratories)
